B2AR arrestin: recruits beta-arrestin to the human beta2-adrenergic receptor | beta-arrestin recruitment to beta2AR, cell-based reporter | P07550 | Potency, µM (series often up to 46.1 µM), for the others: at the top dose activation, usual class: activators | 0.02% of 330,000 active;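 note: potency is the fitted concentration of half-maximal effect; 0% = DMSO controls and full agonism = EC100 isoproterenol or metaproterenol; nearly all actives have a fitted effect of over 65% in size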
Target sequence (P07550 whole entry, looked up): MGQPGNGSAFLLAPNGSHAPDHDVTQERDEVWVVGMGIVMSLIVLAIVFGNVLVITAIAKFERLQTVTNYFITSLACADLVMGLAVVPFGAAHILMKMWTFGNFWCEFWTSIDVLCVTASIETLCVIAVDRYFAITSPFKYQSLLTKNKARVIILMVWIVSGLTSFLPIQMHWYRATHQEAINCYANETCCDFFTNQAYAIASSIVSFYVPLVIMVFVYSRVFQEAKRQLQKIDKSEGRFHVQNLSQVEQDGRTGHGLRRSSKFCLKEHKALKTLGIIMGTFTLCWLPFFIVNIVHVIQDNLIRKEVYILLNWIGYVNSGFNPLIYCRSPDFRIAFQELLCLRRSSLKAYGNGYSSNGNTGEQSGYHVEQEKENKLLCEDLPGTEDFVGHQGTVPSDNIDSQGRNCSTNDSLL
uPA generation: inhibitors of cell surface uPA generation; cell surface uPA generation assay, qHTS; Potency, µM (doses to about 38.3 µM), for the others: at the top dose activity change, negative = inhibition, most hits filed as inhibitors; 0.31% of 330,000 active; active = well fitted inhibition curve with a large enough effect; inconclusive = small, poorly fitted or top-dose-only effect; inactive = no such curve, though single readings can be large or run the other way; tested in mouse RAW 264.7 cells; note: potency is the fitted concentration of half-maximal effect; % is set by controls: 0 for no effect and ±100 for the full control effect; nearly all actives have a fitted effect of over 55% in size
ClpP mod: qHTS Assay for Activators of ClpP; ATP-dependent Clp protease proteolytic subunit (Bacillus subtilis (strain 168)), P80244; Potency, µM (doses to about 57.5 µM), for inactives: top-dose activity change, negative = active; 1.9% of 340,000 active; AID 651965, 2013; purified B. subtilis ClpP, FRET peptide cleavage, 20 min; active = well fitted falling curve with a large enough effect; inconclusive = small, poorly fitted or top-dose-only effect; inactive = no such curve, though single readings can be large or run the other way; note: potency is the fitted concentration of half-maximal effect; the source files actives as falling curves though it sought activators and does not explain the sign; nearly all actives have a fitted effect of over 65% in size
Target sequence (P80244 whole entry, looked up): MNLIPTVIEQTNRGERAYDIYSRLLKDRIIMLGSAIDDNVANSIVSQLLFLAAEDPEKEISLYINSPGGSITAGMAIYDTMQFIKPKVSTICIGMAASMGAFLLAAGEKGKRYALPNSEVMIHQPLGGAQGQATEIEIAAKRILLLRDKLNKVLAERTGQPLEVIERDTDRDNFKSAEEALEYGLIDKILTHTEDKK
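ClpP 10 microg/mL final, pH 8 Tris/KCl buffer with BSA, glycerol, Tween-20; compound pinned in; FRET-FV substrate; RT 20 min; Ex320/Em430; ΔFRET vs ADEP 5.8 microM, DMSO, no enzyme.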
Mito fusion yeast: inhibitors of mitochondrial division or activators of mitochondrial fusion; 0.23% of 320,000 active; S. cerevisiae fusion-defective mutant growth rescue, CellTiterGlo 48 h; Potency, µM (doses to about 46.1 µM), for inactives: top-dose growth rescue (activation), hits mostly activators; note: potency is the fitted concentration of half-maximal effect; % of control where 0% means no effect; nearly all actives have a fitted effect of over 45% in size
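S. cerevisiae fusion-defective temperature-sensitive mutants (e.g. fzo1-1, mgm1-5) grown 48 h at 37C in YPEG (ethanol/glycerol non-fermentable) medium with 23 nl compound per well; growth rescue read as CellTiterGlo luminescence.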
p53 reactivation: restores transcriptional activity of mutant p53 | Potency, µM (series often up to 92.2 µM), for inactives: at the top dose activity change, positive = activation, actives largely listed as activators | H1299 p53-A138V BP100-luciferase reporter, luminescence, 24 h | AID 504706 | 0.063% of 320,000 active; note: potency is the fitted concentration of half-maximal effect; % of control where 0% means no effect; nearly all actives have a fitted effect of over 45% in size
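p53-null H1299 cells stably carrying temperature-sensitive p53-A138V and a BP100-luciferase reporter were pinned with compounds (4-point, 1:5 series) and held 24 hrs at 37 deg C. Luminescence was read 10 min after detection reagent.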
Giardia killer: Giardia lamblia killing; Giardia lamblia trophozoite viability; activity change, % at 7.66 µM, hits read low; 0.15% of 340,000 active; in the data active = activity change below about -80%; inconclusive = between about -30% and that limit;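 note: parasites exposed to compound for two days anaerobically before the ATP read; % is set by controls: 0 for no effect and ±100 for the full control effect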
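Compounds were tested on trophozoites seeded at 100 cells/well and held 48 hrs at 37 deg C anaerobically. An ATP-based luminescent kit measured the remaining live cells.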
Numbers without * were called inactive; ? = inconclusive; . = not tested or not shown; ! = not confirmed by another sample. Only some compounds are listed: those with a hit (about 2.1% of all), similar ones and a draw of the others. Unless noted, calls come from the whole dose curve; as a rule, active = well fitted curve in the direction sought with a large enough effect; inconclusive = small, poorly fitted or top-dose-only effect, or another doubt; inactive = no such curve, though single readings can be large; an effect the other way counts as inactive or inconclusive.

SMILES	B2AR arrestin	uPA generation	ClpP mod	Mito fusion yeast	p53 reactivation	Giardia killer
Clc1ccc(COC(Cn2ccnc2)c2ccc(Cl)cc2Cl)cc1 (configuration not stated)	3.9%	?	1.5%	3.16µM*	1.9%	2.6
[Hg+][c]1ccccc1	.	.	-3.1%	.	.	.
COc1ccc(-c2cc([C@H]3[C@H]4C=CC[C@@H](C)[C@@H]4C(=O)N3Cc3ccccc3)ccc2F)cc1OC	-0.9%	?	31.6µM*	11.8%	9.2%	-12.9
Cc1ccc(Cl)cc1N1CCN(C(=O)c2cn(C)c(=O)c3c2c2ccccc2n3C)CC1	-0.3%	?	28.2µM*	6.7%	-0.2%	-5.6
CCCCC[C@@H](/C=C/C1C(=O)C=C[C@H]1C/C=C\CCCC(=O)O)OC(C)=O (some centres not stated)	.	?	-0.7%	.	.	-13.4
CC12CCC3C(CC=C4CC(O)CCC43C)C1C/C(=C\N1CCCC1)C2=O (configuration not stated)	-0.7%	.	.	-2.3%	-1.3%	.
CC1CCCN(CC(=O)N2CCCc3ccccc32)C1 (configuration not stated)	-0.3%	7.1%	-0.1%	-1.5%	-0.4%	5.9
CCOC(=O)c1ccc(N=C(CC)c2c(O)n(C)c(=O)n(C)c2=O)cc1	0.6%	-4.8%	25.1µM*	-1.7%	1.4%	-5.6
C[C@@H]1O[C@@H](O[C@@H]2C=C3CC[C@@H]4[C@@H](CC[C@]5(C)[C@H](c6ccc(=O)oc6)CC[C@@]45O)[C@@]3(C)CC2)[C@H](O)[C@H](O)[C@H]1O	.	.	0.0%	.	.	.
O=C(NC(=S)Nc1cc([N+](=O)[O-])ccc1O)c1cccnc1	0.1%	?	0.7%	-0.8%	2.8%	?
CN(C)S(=O)(=O)N1CCC(Oc2cccc(C(=O)NCCC3=CCCCC3)c2)CC1	-0.3%	?	25.1µM*	8.2%	6.9%	-16.5
Cc1ccc(S(=O)(=O)N(C)CCCC(=O)N2CCN(c3ccccn3)CC2)cc1	-1.0%	2.0%	31.6µM*	3.9%	-2.7%	-2.3
COc1ccc(-c2sc3ccccc3c2-c2ccc(OCCN(C)C)cc2)cc1	-0.1%	?	3.4%	.	-0.8%	-10.8
CCOC(=O)[C@]12Cc3cc(OC)ccc3[C@H]1N(CC(=O)OC)C(=O)c1cc(OC)ccc12	.	.	-2.3%	.	.	.
Cc1cc(S(=O)(=O)NCC(C)C)ccc1OCC(=O)N1CCN(Cc2ccccc2)CC1	0.4%	-7.5%	15.8µM*	-1.8%	-4.5%	-18.8
C=CCN1C[C@@H](C)N([C@H](c2ccc(C(=O)N(CC)CC)cc2)c2cccc(OC)c2)C[C@@H]1C	.	.	.	-38.0%	.	.
O=c1c2ccccc2nc(-c2ccccc2)n1-n1cccc1	-0.1%	-0.2%	-0.3%	6.0%	0.5%	-15.7
C[C@H]1CCC/C=C/C2C[C@H](O)CC2[C@H](O)/C=C/C(=O)O1 (some centres not stated)	-0.3%	0.316µM*	-1.8%	0.2%	-2.0%	17.8
CN(C)c1ccc(/C=C(\Cl)c2nc3ccccc3s2)cc1	-0.4%	10µM*	1.2%	-6.9%	24.7%	?
O=C(OCCc1ccccc1)c1cc(O)c(O)c(O)c1	0.1%	?	-2.0%	1.9%	?	17.9
Cc1ccc(-c2nc(CN3C(=O)CN=C(c4ccccc4Cl)c4cc(Cl)ccc43)c(C)o2)cc1	.	.	-4.7%	.	.	.
CC(C)CNC(=O)c1c(N)n(Cc2ccco2)c2nc3ccccc3nc12	0.0%	5.6%	22.4µM*	1.1%	-3.6%	10.5
CC1Oc2cc3c(-c4c(O)cc(O)c5c(O)c6c(cc45)OC(C)C(C)C6=O)c(O)cc(O)c3c(O)c2C(=O)C1C (configuration not stated)	-0.1%	5.62µM*	0.4%	0.9%	-8.7%	-82.4*
O=C1OC(=O)C2C3CCC(O3)C12 (configuration not stated)	0.9%	.	.	4.2%	13.7%	.
O=C(N/N=C/c1c(O)n(C2CC2)c(=S)[nH]c1=O)c1ccccc1O	0.1%	1.2%	-3.5%	-2.8%	6.31µM*	-4.7
SMILES	B2AR arrestin	uPA generation	ClpP mod	Mito fusion yeast	p53 reactivation	Giardia killer
Cc1ccc(-n2nc(C)cc2NC(=O)COc2cc(C)cc3oc(=O)c4c(c23)CCC4)cc1	-0.9%	.	25.1µM*	6.4%	-13.5%	1.4
Nc1ccc2ccccc2c1	.	3.4%	?	.	.	-8.4
COc1ccc(-c2nc3ccccc3c(=O)n2-c2ccc(OC)cc2)cc1	0.3%	1.7%	-0.4%	0.6%	-0.7%	-0.5
Cn1nc(-c2ccccc2)nc2c(=O)n(C)c(=O)nc1-2	.	.	0.4%	.	.	-89.4*
Clc1ccc(CSC(Cn2ccnc2)c2ccc(Cl)cc2Cl)cc1 (configuration not stated)	.	-11.2%	0.7%	?	-3.5%	-19.7
Nc1ccccc1C(=O)c1ccccc1	-0.1%	4.6%	0.0%	2.9%	-0.9%	-3.3
COC(=O)c1[nH]c2ccc(C)cc2c1NC(=O)Oc1ccccc1	0.5%	-6.0%	35.5µM*	2.1%	9.7%	-0.8
COc1cc([N+](=O)[O-])cc([N+](=O)[O-])c1N	.	.	2.1%	.	.	.
CC(Oc1ccc(Cl)cc1Cl)C(=O)Nc1ccc(S(=O)(=O)Nc2cnc3ccccc3n2)cc1 (configuration not stated)	0.2%	-2.5%	15.8µM*	25.2%	-3.1%	-6.6
C[C@H](NC(=O)c1[nH]cnc1C(=O)Nc1ccc(Cl)cc1)c1ccccc1	0.2%	-26.6%	-6.3%	6.8%	-0.7%	-9.9
CC(=O)O[C@H]1C(=O)[C@@]2(C)C([C@H](OC(=O)c3ccccc3)[C@]3(O)C[C@H](OC(=O)[C@H](O)[C@@H](NC(=O)Cc4ccccc4)c4ccccc4)C(C)=C1C3(C)C)[C@]1(OC(C)=O)CO[C@@H]1C[C@@H]2O (some centres not stated)	0.2%	?	-2.7%	-0.5%	6.3%	-6.8
CC(C)CCNC(=O)c1c(N)n(Cc2ccc3c(c2)OCO3)c2nc3ccccc3nc12	0.3%	.	28.2µM*	-0.9%	7.5%	-5.0
Cc1cc([N+](=O)[O-])c2ccccc2[n+]1[O-]	-0.7%	?	0.6%	-31.9%	-11.5%	-88.5*
CCCNC(=O)c1c(N)n(Cc2ccc3c(c2)OCO3)c2nc3ccccc3nc12	-0.3%	-0.6%	-28.4%	0.4%	2.4%	-10.8
COc1ccc(Nc2nc(N)nc(CCl)n2)cc1	-0.6%	2.51µM*	-6.0%	-9.4%	?	-28.8
Cc1ccc(NC(=O)c2ccc(S(=O)(=O)N(C)c3ccccc3)cc2)cc1S(=O)(=O)N1CCOCC1	.	?	-9.6%	.	.	-26.4

High-throughput results from PubChem BioAssay.
